The source of these data is PubChem BioAssay (NCATS).

Inconclusive results are not listed. The source made the active and inactive calls. The call rests on the fitted dose curve; in most records, active means well fitted cell-killing curve with a large enough effect; inconclusive means small, poorly fitted or top-dose-only effect; inactive means no such curve, though single readings can be large or run the other way.
On the % scale 0 is the no-effect control and ±100 the full control effect; potency means the concentration at half of the fitted maximal effect.

This experiment in a line: qHTS of pediatric cancer cell lines to identify multiple opportunities for drug repurposing: Confirmatory screen for DAOY cells (AID 1347114). Further: nearly all actives have a fitted effect of over 65% in size. The conditions noted are these: DAOY medulloblastoma cells viability, cytotoxicity qHTS; series mostly up to 45.9 µM; activity change, negative = cytotoxic: at the top concentration. The source says: Drug repurposing or repositioning has been offered as a strategy for drug development in oncology programs. This approach has special potential for childhood cancers and other rare or orphan diseases, where the expected return on new drug development has been a disincentive to pharmaceuticals.
In this project we exploit the poly-pharmacology of drugs to discover new indications via phenotypic screening of a panel of 19 well-characterized cell lines derived from solid tumors seen in children and adolescents. The goal is to identify approved drugs with previously unrecognized anticancer properties that has the potential to reveal new mechanisms and biological processes involved in carcinogenesis or drug resistance. We employed a titration-based paradigm (quantitative high-throughput screening or qHTS), where all compounds were tested at multiple concentrations for their effect on cell viability. Concentration-response curves (CRCs) were derived directly from the primary screen, and both potency and efficacy values were used to identify compounds with robust bioactivity profiles. We screened the NIH Chemical Genomics Center (NCGC) Pharmaceutical Collection (NPC) and Mechanism Interrogation Plate (MIPE) small molecule collections of approved and investigational compounds against these cell lines; and measured metabolically active cells after 48 hours of compound treatment as a proxy for cell viability.
Assay Submitter: Nathalia J. Martinez, National Center for Advancing Translational Sciences, National Institutes of Health, Rockville, MD, USA; email: natalia.martinez@nih.gov
[1] Shen, M et al. Quantitative high-throughput phenotypic screening of pediatric cancer cell lines identifies multiple opportunities for drug repurposing. Oncotarget 2017 Dec 19;9(4):4758-4772. PMID 29435139.
The cells were obtained from University of North Carolina (UNC), Pediatric Preclinical Testing Program (PPT), and Coriell Institute (CI).
qHTS cell viability assay:
Cells were assayed in growth media at a density of 500-1,000 cells/well. Five microliters of cells were dispensed into 1,536-well, white, solid-bottom, TC-treated plates (Greiner Bio One) using a multidrop dispenser and incubated at 37 degrees C, 5% CO2, under a humidified atmosphere for 5 hours. Twenty-three nanoliters of compounds and controls (neutral control DMSO or positive control bortezomib at final concentration of 2.3 µM) were subsequently transferred by Kalypsys pintool. For primary screens, the MIPE collection was tested at 11-point dilutions (final concentrations range from 0.78 nM to 46 µM) and the NPC collection at 8-point dilutions (final concentrations range from 0.59 nM to 46 µM). Compounds tested in follow-up screens were assayed at 11-point dilutions. Cells were incubated for 48 hours, followed by addition of 3 uL of CellTiter-Glo (Promega). After a 15 min incubation at room temperature, samples were analyzed for luminescence intensity using a ViewLux High-throughput CCD imager equipped with clear filters.
In general terms: Quantitative high-throughput screening tests each substance at several concentrations.
Take `C[C@H]1O[C@@H](O[C@H]2CC[C@@]3(C)[C@H](CC[C@@H]4[C@@H]3C[C@@H](O)[C@]3(C)[C@@H](C5=CC(=O)OC5)CC[C@]43O)C2)C[C@H](O)[C@@H]1O[C@H]1C[C@H](O)[C@H](O[C@H]2C[C@H](O)[C@H](O[C@@H]3O[C@H](CO)[C@@H](O)[C@H](O)[C@H]3O)[C@@H](C)O2)[C@@H](C)O1`: the Potency was 117 nM (active).
Still for that read-out and setting: as for `CCCCCCCCCCCCOCCOCCOCCOCCOCCOCCOCCOCCOCCO`, the figure is 14700 nM (active).
For `COc1ccc(C(=O)c2ccccc2)c(O)c1`, the “activity change, negative = cytotoxic” value is 2.23% (inactive).
Same read-out and setting: as for `CCN[C@@H]1C[C@H](N)[C@@H](OC2OC(CN)=CCC2N)[C@H](O)[C@H]1O[C@H]1OC[C@](C)(O)[C@H](NC)[C@H]1O` (stereo partly specified), the figure is 15.9% [at 0.556 µM] (inactive); as for `CCCCCCCCCCC[C@@H](C[C@@H]1OC(=O)[C@H]1CCCCCC)OC(=O)[C@H](CC(C)C)NC=O`, -19.2% (inactive).
For `CCN1/C(=C/C=C/c2sc3ccccc3[n+]2CC)Sc2ccccc21`, the Potency was 362 nM (active).
Consider `O=C(Oc1cccc2cccnc12)c1ccccc1`, for which the “activity change, negative = cytotoxic” value is 2.66% (inactive).
On to `C[C@@]12C(=O)OC(=O)[C@]1(C)C1CCC2O1`, for which the Potency was 2930 nM (active).
For the molecule `C=C[C@@]1(C)CC(=O)[C@]2(O)[C@@]3(C)[C@@H](O)CCC(C)(C)[C@@H]3[C@H](O)[C@H](OC(C)=O)[C@@]2(C)O1`, the “activity change, negative = cytotoxic” value is -1.3% (inactive).
Same read-out and setting: as for `CN(C)C(=O)Nc1ccc(Cl)c(Cl)c1`, the figure is -20.1% (inactive).
`NC(N)=NN=C(/C=C/c1ccc([N+](=O)[O-])o1)/C=C/c1ccc([N+](=O)[O-])o1`: the Potency was 3290 nM (active).
